Only some compounds are listed: those with a hit (about 15% of all), similar ones and a draw of the others.
DT40 TDP1 no CPT = qHTS for Inhibitors of human tyrosyl-DNA phosphodiesterase 1 (TDP1): qHTS in cells in absence of CPT; DT40 Tdp1-/- hTDP1 cells, no CPT, ATP luminescence, 48 h; Potency, µM (highest dose often 46.2 µM), for the others: top-dose activity change, negative = growth inhibition, usual class: inhibitors; actives 15% (n = 420,000); AID 686978, 2013; note: nearly all actives have a fitted effect of over 55% in size
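Stably hTDP1-transfected Tdp1-null chicken DT40 cells were treated with library compounds minus camptothecin and grown for at least 48 hr at 37 °C, after which cellular ATP was quantified by luminescence.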
DT40 TDP1 CPT = growth inhibition of DT40 Tdp1-/-;hTDP1 cells with camptothecin (screen for TDP1 inhibitors) | Potency, µM (titrated, usually from 46.2 µM), without a hit: top-dose activity change, negative = growth inhibition, usual class: inhibitors | chicken DT40 Tdp1-/-;hTDP1 cells + 20 nM CPT, ATP luminescence, 48 h | AID 686979 | actives 12% (n = 420,000); note: nearly all actives have a fitted effect of over 55% in size
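Chicken DT40 Tdp1-/- cells complemented with human TDP1, 400 cells/well, exposed to compounds plus 20 nM camptothecin for at least 48 h at 37 C; viability read as ATP content by CellTiter-Glo luminescence.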
Gal4-VP16 FLuc = inhibits Gal4-VP16 luciferase reporter, ROR gamma counter-screen; Potency, µM (top dose mostly 53.6 µM), inactives show top-dose activity, negative = inhibition, usual class: inhibitors; actives 3.5% (n = 310,000); Drosophila S2 Gal4-VP16 UAS-luciferase, luminescence, 20 h; AID 2546;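 note: Gal4-VP16 expression switched on by copper sulfate through the metallothionein promoter; nearly all actives have a fitted effect of over 50% in size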
ELG1 repair inh = ELG1-dependent DNA repair inhibition | HEK293T ELG1-luciferase reporter, luminescence, 16 h; DNA damage induced by 5-fluorouridine | Potency, µM (series often up to 46.1 µM), for the others: at the highest dose activity change, negative = inhibition, most hits filed as inhibitors | actives 2.3% (n = 330,000) | AID 504467; note: nearly all actives have a fitted effect of over 55% in size
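Luminescence from the luciferase reporter, measured 30 min after ONE-Glo reagent at room temperature, was the read-out. Beforehand, 2,000 cells per well were exposed for 16 hr at 37 °C to 5-fluorouridine together with compound or vehicle.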
12-LOX inh = inhibitors of human 12S-lipoxygenase ALOX12; purified 12hLO, xylenol orange hydroperoxide absorbance; P18054; AID 1671190; actives 1.1% (n = 580,000); Potency, µM (highest dose often 108 µM), inactives show at the highest dose activity change, negative = inhibition, most hits filed as inhibitors
Target sequence (P18054 whole entry, looked up): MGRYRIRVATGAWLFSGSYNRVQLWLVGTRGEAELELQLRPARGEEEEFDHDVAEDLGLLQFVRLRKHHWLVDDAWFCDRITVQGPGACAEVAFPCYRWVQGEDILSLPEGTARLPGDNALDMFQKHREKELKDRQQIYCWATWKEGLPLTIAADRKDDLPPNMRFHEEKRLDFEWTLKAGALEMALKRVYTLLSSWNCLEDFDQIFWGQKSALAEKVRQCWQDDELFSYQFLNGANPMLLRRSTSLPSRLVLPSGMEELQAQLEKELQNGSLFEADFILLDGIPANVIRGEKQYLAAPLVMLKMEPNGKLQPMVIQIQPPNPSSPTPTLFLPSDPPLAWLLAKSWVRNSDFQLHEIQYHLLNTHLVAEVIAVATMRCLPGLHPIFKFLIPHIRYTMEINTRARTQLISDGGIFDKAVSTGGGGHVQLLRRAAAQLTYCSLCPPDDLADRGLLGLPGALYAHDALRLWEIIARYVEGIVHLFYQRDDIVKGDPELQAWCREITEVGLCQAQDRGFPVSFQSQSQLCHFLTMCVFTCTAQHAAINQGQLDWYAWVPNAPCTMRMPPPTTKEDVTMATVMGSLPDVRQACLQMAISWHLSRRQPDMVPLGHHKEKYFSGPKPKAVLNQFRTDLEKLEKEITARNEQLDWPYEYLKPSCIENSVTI
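Hydroperoxide product was detected by ferrous iron/xylenol orange as the 573 to 405 nm absorbance ratio. Arachidonic acid at 40 uM (final) was turned over for 30 min at room temperature by 150 nM human 12hLO, pH 7.0 Hepes buffer, after 15 min compound preincubation.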
RORg inh = ROR gamma (mouse) transcription inhibition | Drosophila S2 Gal4-RORgamma UAS-luciferase reporter, 20 h | P51450 | Potency, µM (series often up to 53.6 µM), for the others: top-dose activity change, negative = inhibition, hits mostly inhibitors | actives 5.4% (n = 310,000) | AID 2551; note: nearly all actives have a fitted effect of over 60% in size
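Drosophila Schneider cells stably carrying a metallothionein-driven Gal4 DBD–ROR gamma fusion and a UAS-Photinus luciferase reporter were exposed to compound for 1 hr, then induced with copper sulfate (700 uM final) for 20 hr at ambient temperature before luminescence reading.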
* hit, by the source's call; [ ] = remark or other dose. Calls come from the whole dose curve; as a rule, active = well fitted curve in the direction sought with a large enough effect; inconclusive = small, poorly fitted or top-dose-only effect, or another doubt; inactive = no such curve, though single readings can be large; an effect the other way counts as inactive or inconclusive. % is set by controls: 0 for no effect and ±100 for the full control effect; potency is the fitted concentration of half-maximal effect.

Screening O=C(Nc1ccc(C(=O)O)cc1)/C(=C\c1ccccc1)NC(=O)c1ccccc1 returned DT40 TDP1 no CPT -6%, DT40 TDP1 CPT 3%, ELG1 repair inh 8% and 12-LOX inh inconclusive.
For Oc1ccccc1C1=NN(c2ccccc2)C(c2ccc(F)cc2)C1 (centres undefined) the results were DT40 TDP1 no CPT inconclusive, DT40 TDP1 CPT -16%, Gal4-VP16 FLuc 7%, ELG1 repair inh -13%, 12-LOX inh 0% and RORg inh 4%.
Cc1ccc(C)c(OCCCOc2ccc(Cl)cc2/C=N/NC(N)=O)c1 was read as 12-LOX inh -8%.
Cc1nn2c(-c3cccc(NC(=O)CN4CCOCC4)c3)nnc2c2ccccc12 was read as DT40 TDP1 no CPT 13µM*, DT40 TDP1 CPT 29µM* and 12-LOX inh 11%.
Screening COc1ccc(-n2nc([N+](=O)[O-])c(=NCCc3ccc(Cl)cc3)n2O)cc1 returned DT40 TDP1 no CPT inconclusive, DT40 TDP1 CPT inconclusive, Gal4-VP16 FLuc -5%, ELG1 repair inh 10%, 12-LOX inh 3%[57.4 µM] and RORg inh 15%.
Screening CCOC(=O)/C(=N/Nc1ccc(OC)cc1)Sc1nnc(CCc2ccccc2)n1-c1ccccc1 returned DT40 TDP1 no CPT -9%, DT40 TDP1 CPT 4%, Gal4-VP16 FLuc inconclusive, ELG1 repair inh inconclusive, 12-LOX inh inconclusive and RORg inh 7.1µM*.
COc1ccc(-c2cc(=O)c3cc(F)ccc3[nH]2)cc1 was read as DT40 TDP1 no CPT inconclusive, DT40 TDP1 CPT inconclusive, Gal4-VP16 FLuc 1%[96.6 µM], ELG1 repair inh inconclusive, 12-LOX inh -24% and RORg inh -2%[96.6 µM].
Screening Cc1nn2c(-c3ccccc3)cc(-c3ccccc3)nc2c1-c1ccc(Cl)cc1 returned DT40 TDP1 no CPT -4%, DT40 TDP1 CPT 1% and 12-LOX inh -12%.
Screening O=C(CN1CCN(C(=O)c2cc(-c3ccc(F)cc3)n[nH]2)CC1)N1CCCC1 returned 12-LOX inh -12%.
`O=C(/C=C/c1ccccc1Cl)c1ccccc(=O)c1O` gave DT40 TDP1 no CPT 4.1µM*, DT40 TDP1 CPT 2.9µM*, Gal4-VP16 FLuc 5.6µM*, ELG1 repair inh inconclusive, 12-LOX inh inconclusive and RORg inh 3.5µM*.
Screening Cc1ccc(NC(=S)N(Cc2ccc(Br)cc2)Cc2ccc(C(=O)O)cc2)cc1C returned DT40 TDP1 no CPT inconclusive, DT40 TDP1 CPT 10%, Gal4-VP16 FLuc 4%, ELG1 repair inh -7%, 12-LOX inh 40µM* and RORg inh -36%.
`O=[N+]([O-])c1ccc(Nc2nc(NC3CCCCC3)nc(N3CCCC3)n2)cc1` gave DT40 TDP1 no CPT 23µM*, DT40 TDP1 CPT 26µM*, Gal4-VP16 FLuc inconclusive, ELG1 repair inh inconclusive, 12-LOX inh inconclusive and RORg inh 36%.
For Cc1ccc(C)c(N2CCN(C(=O)Cn3cnc4onc(-c5ccc(F)cc5)c4c3=O)CC2)c1 the results were DT40 TDP1 no CPT inconclusive, DT40 TDP1 CPT 23µM* and 12-LOX inh -12%.
Screening CCc1nnc(SC(CC)C(=O)Nc2cc(C)ccc2C)c2cc3occc3n12 (centres undefined) returned DT40 TDP1 no CPT 15µM*, DT40 TDP1 CPT 18µM* and 12-LOX inh 0%.
`O=C(Nc1ccccc1Cl)c1ccc([N+](=O)[O-])o1` gave DT40 TDP1 no CPT 29µM*, DT40 TDP1 CPT inconclusive, Gal4-VP16 FLuc 16µM*, ELG1 repair inh inconclusive, 12-LOX inh inconclusive and RORg inh 10µM*.

Bioassay records (PubChem BioAssay)
